Bioassay records from PubChem.
hgDAF12 agonist – agonists of H. glycines DAF-12 nuclear receptor. HEK293 GAL4-hgDAF12 UAS-luciferase reporter, agonist luminescence; normalized to butyrate control. activation, % at 6.8 µM. actives 1.8% (n = 370,000). AID 687014;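 active means activation above a cutoff set at the mean of all screened compounds plus 3 SD, cut at about 10% in these data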;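 further: 0% = DMSO wells and 100% = sodium butyrate wells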
DAX1 inh-1 – DAX1 (NR0B1) inhibition, primary screen; HEK293T StAR-luciferase reporter, SF-1/DAX-1 repression relief; inhibition, % at 6.8 µM; actives 1.1% (n = 370,000);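 active means inhibition above the mean over all tested compounds plus 3 SD, cut at about 3.6% in these data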;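 further: 0% = DAX-1 cells with DMSO and 100% = cells lacking DAX-1 with DMSO; higher inhibition means more luminescence from relief of DAX-1 repression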
hcDAF-12 act – activators of H. contortus DAF-12 nuclear receptor; HEK293 hcDAF-12 lit1-tk-luc reporter, luminescence; 0% DMSO, 100% Δ7-dafachronic acid; activation, % at 6.8 µM; actives 1.4% (n = 370,000); AID 652067;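 active means activation above the mean of all tested compounds plus 3 SD, cut at about 5.5% in these data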;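 further: 100% = response to 3 µM Δ7-dafachronic acid high control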
NR1D1 modulator – Rev-erb alpha (human) modulation; P20393; Rev-erbα–FITC-DNA binding, fluorescence polarization, 90 min; activity, % at 10 µM; actives 0.79% (n = 370,000); AID 1259318;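 active means activity above about 14%, limit read from the data; passing the limit was not always enough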;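 further: 0% = DMSO wells with 35 nM protein and 100% = DMSO wells with 750 nM protein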
DAX1 inh-2 – inhibits human nuclear receptor DAX1; P51843; HEK293 Gal4-DAX1 luciferase reporter, luminescence; inhibition, % at 6.75 µM; actives 0.99% (n = 340,000);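 active means inhibition above the mean over all tested compounds plus 3 SD, cut at about 4.2% in these data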;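 further: 0% = DAX1-transfected cells with DMSO and 100% = empty-vector control cells with DMSO; inhibition shows as a rise in luminescence from relieved DAX1 repression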
Target sequence (P51843 207-470 limits assumed): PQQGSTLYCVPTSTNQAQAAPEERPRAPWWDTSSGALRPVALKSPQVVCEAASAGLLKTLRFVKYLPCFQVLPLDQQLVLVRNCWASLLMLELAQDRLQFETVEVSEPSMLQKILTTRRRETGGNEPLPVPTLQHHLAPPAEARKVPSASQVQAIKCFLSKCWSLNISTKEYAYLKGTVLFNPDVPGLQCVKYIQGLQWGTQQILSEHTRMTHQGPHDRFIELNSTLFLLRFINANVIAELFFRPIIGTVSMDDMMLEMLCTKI
ssDAF12 agonist – activators of S. stercoralis DAF-12 nuclear receptor; HEK293 ssDAF-12/GRIP1 lit1-tk-luc reporter, luminescence; % of 3 µM dafachronic acid response; activation, % at 6.8 µM; actives 1% (n = 370,000);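 active means activation above the mean over all tested compounds plus 3 SD, cut at about 0.9% in these data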;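 further: 0% = DMSO-only wells and 100% = 3 µM delta7-dafachronic acid wells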
An asterisk follows results filed as active; nt = no result given; ! = not active in a repeat. A selection: hits, their analogues and other compounds. The true share with any hit is near 4.8%.

SMILES | hgDAF12 agonist | DAX1 inh-1 | hcDAF-12 act | NR1D1 modulator | DAX1 inh-2 | ssDAF12 agonist
O=C(Cc1ccccc1)Nc1cc2c(cc1Cl)OCCCO2 | 9 | 1 | 2 | 0 | 2 | 0
c1ccc(-c2nc3c4ccccc4ccn3c2CN2CCCCC2)cc1 | 4 | 0 | 3 | -2 | 1 | 0
O=C(NCCSc1ccccc1)c1ccccc1Cl | 15* | 3 | 1 | 4 | 1 | 0
Cc1cc(/C=C(\C#N)C(=O)OCC(=O)Nc2ccc(OC(F)F)cc2)c(C)n1CC(C)C | 8 | 4.0* | 0 | 6 | 4 | -1
Cc1ccc(C(=O)Nc2nc(=O)n(C)s2)cc1 | 6 | 1 | 5 | -3 | 5.6* | -1
C/C(=N\NC(=O)c1nnn(-c2nonc2N)c1CN1CCc2ccccc21)c1ccccc1O | 0 | 0 | 5.6* | 8 | 0 | -1
O=C(O)CSc1nc2c(c(C(F)(F)F)n1)CCCC2 | 1 | 0 | 0 | 5 | 5.1*! | -1
COC(=O)CSc1nnc(-c2ccc(NS(=O)(=O)c3ccc(C)c(C)c3)cc2)o1 | -2 | 0 | -2 | -9 | nt | -2
CCC(c1nnc(SCC(=O)NCCc2ccc(OC)c(OC)c2)n1Cc1ccccc1)N(C)C (stereo unspecified) | -1 | 0 | 0 | -9 | 3 | 1.2*
COC(=O)c1ccc2nc(-c3ccccc3)c(Cc3ccc(C)cc3)n2c1 | 6 | 2 | 5 | 0 | nt | 0.9*
CCCCNC(=O)C[C@H]1C[C@@]2(C(=O)OC)C(=C[C@H](COCc3ccccc3)O[C@@H]2C)N(Cc2ccco2)C1=O | 0 | -2 | -2 | -4 | nt | -2
CCOC(=O)NC(=O)c1cn(Nc2ncc(C(F)(F)F)cc2Cl)c(=O)[nH]c1=O | 0 | 0 | 0 | -1 | -1 | 1
O=C(COc1ccccc1Cl)NC(=S)N1CCc2ccccc21 | 2 | 1 | 5.9* | -2 | 0 | -1
CC(C)(C)N(Cc1cn(CC2CCCCC2)nn1)S(=O)(=O)c1ccccc1Br | 2 | -1 | -4 | 2 | nt | -1
O=C(COC(=O)c1ccc(Sc2ncn[nH]2)c([N+](=O)[O-])c1)Nc1cccc(Cl)c1F | 0 | -1 | 2 | -4 | nt | -1
COc1ccc(C(=O)/C=C/Nc2cccc(C)n2)cc1OC | 11* | 2 | 1 | 3 | 2 | 0
COC(=O)[C@]12C[C@H](CC(=O)NCCCCc3ccccc3)C(=O)N(Cc3ccc4c(c3)OCO4)C1=C[C@H](C(C)C)O[C@@H]2C1CC1 | 0 | 0 | -1 | 1 | nt | -1
O=C(COC(=O)c1cncc(Br)c1)Nc1ccc(N2CCCCC2)cc1 | 1 | -1 | 4 | -4 | 1 | 1.8*
CCc1noc(C)c1C(=O)NNC(=O)c1nn(CC)c(=O)c2ccccc12 | 1 | -1 | 0 | -4 | 5.2* | -1
Cn1ccc(NC(=O)c2ccc(Cl)cc2Cl)n1 | 7 | 3.9* | -1 | 0 | 1 | -1
CC(=O)O[C@@H]1C=C[C@@H](C#Cc2ccc(C(C)(C)C)cc2)O[C@@H]1COC(=O)Nc1ccccc1 | 0 | -2 | -3 | 3 | nt | -2
COc1ccc(/C=C/C(=O)NC(=S)Nc2ccccc2)cc1OC | -1 | 0 | -2 | 7 | 0 | -1
COc1ccc(NC(=O)CSCC(=O)NCc2ccco2)cc1 | -2 | 4.3* | -1 | -2 | 3 | -1
COc1ccc(C(=O)CSc2nnc(-c3cccnc3)n2-c2ccc(C)cc2)cc1 | 5 | -1 | 0 | 0 | nt | -2
C/C(=N/O)c1cccc(N2Cc3ccccc3C2)c1 | 2 | 0 | 2 | 0 | -1 | -1
SMILES | hgDAF12 agonist | DAX1 inh-1 | hcDAF-12 act | NR1D1 modulator | DAX1 inh-2 | ssDAF12 agonist
COC(=O)[C@]12CCCCC=C1N(Cc1ccc(OC)cc1)C(=O)[C@@H]2CC(=O)N1CCCC1 | -3 | -1 | -1 | 2 | nt | -2
O=C(N/N=C/c1ccc(O)cc1)c1cc(C23CC4CC(CC(C4)C2)C3)[nH]n1 | 1 | 1 | -1 | 7 | -1 | 1.0*
CN1CCN(C(=S)c2ccc(-c3cccc([N+](=O)[O-])c3)o2)CC1 | 10 | 2 | 6.5* | 1 | 7.9* | -1
O=C(Cn1cnc2ccccc2c1=O)NCCC(=O)Nc1ccc2c(c1)OCCO2 | -2 | -1 | -3 | 2 | 1 | -1
CCOC(=O)c1c(NC(=O)CSc2nnc(C)c(=O)[nH]2)sc(C)c1-c1ccc(C)cc1 | 0 | 0 | 0 | -2 | 4.6* | -1
C=CCNC(=S)NNc1nc2c(c(=O)[nH]1)C1(CCCCC1)Cc1ccccc1-2 | 2 | 1 | -1 | 1 | 4.4* | -1
O=C(/C=C/c1ccc2c(c1)OCCCO2)c1ccccc1O | 11* | 2 | 2 | -1 | 3 | 0
Cc1ccc(-n2nnc(-c3cccnc3Cl)n2)cc1 | 12* | 2 | 4 | -6 | 1 | 0
O=C1c2ccccc2C(=O)N1CCc1ccccc1 | 7 | 0 | 6.2* | -4 | 4 | 0.9*
C/C(=N\NC(=O)c1c(Cl)cnn1C)c1ccc(NC(=O)c2ccc(Br)o2)cc1 | 8 | 6.3* | 1 | -3 | 0 | 0
Cn1c(Nc2ccc(F)cc2)nc2ccccc21 | 0 | 0 | -1 | 5 | 0 | 0
COC(=O)CC#C[C@H](C)[C@@H](NS(=O)(=O)c1ccc([N+](=O)[O-])cc1)C(C)(C)C | 1 | 1 | 0 | 6 | nt | -1
c1ccc(CCc2nc(-c3ccccn3)no2)cc1 | 9 | 4 | 2 | 1 | 2 | -1
CC1(C(=O)NCc2ccccc2)CN(S(C)(=O)=O)CC(=O)N1C1CC1 (stereo unspecified) | 2 | 0 | -2 | 3 | nt | -2
CC(C)CNc1cccc2c1S(=O)(=O)N(Cc1cccc(F)c1)[C@@H](C)[C@H](c1ccccc1)O2 | 2 | 1 | 1 | 4 | nt | -1
Cc1cc(C)cc(Nc2ncc3c(n2)CCCC3=O)c1 | 10 | 3.9* | 5 | 0 | -1 | 0
CCCCN=C(N)NC(=O)c1ccccc1 | 3 | 1 | -1 | 4 | nt | -1
COC[C@H]1CCCN1c1ccc2c(c1)O[C@H]1CCN(C1)S2(=O)=O | -3 | -1 | -2 | -1 | nt | -2
NC(=O)c1ccc(NC(=O)COC(=O)CC2Sc3ccccc3NC2=O)cc1 (stereo unspecified) | 3 | 2 | 4 | 3 | 1 | 1.2*
Cn1c(SCc2ccc(C#N)cc2Cl)nc2ccccc21 | 12* | 4 | 4 | -2 | 4.3* | 0
COc1cc(C)ccc1OCc1cc(C(=O)N2CCC(c3ccc(F)cc3)C2)no1 (stereo unspecified) | 13* | 1 | 5 | -7 | 3 | 1
Nc1ccccc1C(=O)Nc1nccs1 | 1 | 1 | 2 | -3 | 1 | -1
CCCc1nc2nc(C)c(NS(=O)(=O)c3ccc(CC(C)C)cc3)c(=O)n2[nH]1 | 2 | 0 | 0 | -7 | 4.3* | -1
